# Measurements reported in PubChem BioAssay (NCATS).
# Results filed as inconclusive are left out. Entries that show only a call come without a potency. Unmarked numbers belong to inactive results. Activity calls are given as the source filed them. Calls follow the shape of the dose curve; as a rule, active = well fitted curve in the direction sought with a large enough effect; inconclusive = small, poorly fitted or top-dose-only effect, or another doubt; inactive = no such curve, though single readings can be large; an effect the other way counts as inactive or inconclusive.
# How the values were obtained:
# [1] = biological target: Retinaldehyde dehydrogenase 3 (Homo sapiens) (UniProt P47895); test: qHTS for Inhibitors of the Aldehyde Dehydrogenase Family (ALDH1A3) Confirmatory screens (AID 2061311); also: nearly all actives have a fitted effect of over 60% in size; also: potency is read from the fitted curve at half-maximal effect
# [2] = biological target: Retinal dehydrogenase 2 (Homo sapiens) (UniProt O94788); test: qHTS for Inhibitors of the Aldehyde Dehydrogenase Family (ALDH1A2) Confirmation screens (AID 2061314); also: nearly all actives have a fitted effect of over 65% in size; also: potency is read from the fitted curve at half-maximal effect
# [3] = biological target: Retinaldehyde dehydrogenase 3 (Homo sapiens) (UniProt P47895); test: qHTS for Inhibitors of the Aldehyde Dehydrogenase Family (ALDH1A3) Primary screen (AID 2061315); also: potency is read from the fitted curve at half-maximal effect
# [4] = biological target: Aldehyde dehydrogenase 1A1 (Homo sapiens) (UniProt P00352); test: qHTS for Inhibitors of the Aldehyde Dehydrogenase Family (ALDH1A1) Confirmatory screens (AID 2061316); also: nearly all actives have a fitted effect of over 65% in size; also: potency is read from the fitted curve at half-maximal effect
# [5] = biological target: Retinaldehyde dehydrogenase 3 (Homo sapiens) (UniProt P47895); test: qHTS for Inhibitors of the Aldehyde Dehydrogenase Family (ALDH1A3) Validation screen (AID 2061312); also: nearly all actives have a fitted effect of over 45% in size
# [6] = BET inhibitor-based combinations targeting novel dependencies in MECOM-rearranged (r) AML: SET-2 cell line (AID 2202231); conditions: SET-2 AML cells viability, CellTiter-Glo luminescence, 48 h; viability: hits give low values, concentration not given here; also: nearly all actives have a fitted effect of over 35% in size; also: potency is read from the fitted curve at half-maximal effect
# Procedure, shortened: (§1)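 Each compound was tested at eleven concentrations on cells seeded at 500/well. After two days' incubation, ATP-based luminescence reported viability; responses relative to DMSO and blank wells yielded AUC and cell-line-centred Z-AUC.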
# [7] = BET inhibitor-based combinations targeting novel dependencies in MECOM-rearranged (r) AML: OCI-AML3 cell line (AID 2202232); conditions: Potency: OCI-AML3 viability; also: potency is read from the fitted curve at half-maximal effect; nearly all actives have a fitted effect of over 35% in size
# Procedure, shortened: as §1
# [8] = BET inhibitor-based combinations targeting novel dependencies in MECOM-rearranged (r) AML: MV-4-11 cell line (AID 2202233); also: potency is read from the fitted curve at half-maximal effect; nearly all actives have a fitted effect of over 45% in size
# Procedure, shortened: (§2)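 First, 500 cells per well were seeded; next, drugs were pinned as 11-point doses; then plates sat 48 hr in the incubator; finally CellTiter-Glo was added and luminescence read, with AUC and Z-AUC computed.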
# [9] = BET inhibitor-based combinations targeting novel dependencies in MECOM-rearranged (r) AML: HNT-34 cell line (AID 2202234); also: potency is read from the fitted curve at half-maximal effect; nearly all actives have a fitted effect of over 35% in size
# Procedure, shortened: as §2
# [10] = BET inhibitor-based combinations targeting novel dependencies in MECOM-rearranged (r) AML: UCSD-AML1 cell line (AID 2202235); also: potency is read from the fitted curve at half-maximal effect; nearly all actives have a fitted effect of over 40% in size
# Procedure, shortened: as §2
# [11] = BET inhibitor-based combinations targeting novel dependencies in MECOM-rearranged (r) AML: AML-191 cell line (AID 2202236; also: potency is read from the fitted curve at half-maximal effect; nearly all actives have a fitted effect of over 35% in size)
# Procedure, shortened: as §1
structure (smiles),measurement,setting,value
CC(=O)N1CCN(c2ccc(NS(=O)(=O)c3ccc4c(c3)CC(=O)N4)cc2)CC1,Potency,[1],inactive
same,Potency,[2],inactive
same,Potency,[3],inactive
CC(=O)NC(C)c1cc(Cl)c2ccccc2c1O (stereo not given),Potency,[1],3.18 µM (active)
same,Potency,[2],12.7 µM (active)
same,Potency,[4],4 µM (active)
Oc1ccc(Nc2ccccc2F)c2cccnc12,Potency,[1],7.98 µM (active)
same,Potency,[3],1.26 µM (active)
same,Potency,[4],inactive
COc1ccc(C(=O)c2ccc(-c3no[n+]([O-])c3C#N)cc2)cc1,Potency,[1],2.51 µM (active)
same,Potency,[2],12.6 µM (active)
same,Potency,[3],inactive
same,Potency,[4],5.65 µM (active)
COc1cc(/C=C(\C#N)C(=O)Nc2ccc(C(=O)O)cc2)ccc1OC(=O)c1cccc(F)c1,Potency,[1],15.8 µM (active)
same,Potency,[2],inactive
same,Potency,[4],inactive
C=CC(=O)N1CCC[C@@H](n2nc(-c3cccc(C(=O)Nc4ccc(C(C)C)c(C)c4)c3)c3c(N)ncnc32)C1,Potency,[5],inactive
same,Potency,[3],inactive
C=CC(N)CCC(=O)O (stereo not given),Potency,[5],inactive
CCn1cnc2c(Nc3ccc(Cc4cccnc4)cc3)nc(C#N)nc21,Potency,[3],inactive
CCOC(=O)c1c(-c2ccc(C)o2)csc1NC(=O)CSc1nnnn1-c1ccccc1,Potency,[2],5.04 µM (active)
same,Potency,[3],inactive
same,Potency,[4],0.4 µM (active)
Cc1c(C(=O)OCc2ccco2)[nH]c2c1C(=O)CC(c1ccco1)C2 (stereo not given),Potency,[2],3.18 µM (active)
same,Potency,[3],inactive
same,Potency,[4],1.42 µM (active)
O=C(Nc1ncnc2c1C(c1ccccc1)c1c(ccc3ccccc13)O2)c1ccccc1 (stereo not given),Potency,[3],inactive
O=C(O)c1ccc(CSc2nnc(-c3cccc([S+](=O)([O-])N4CCCC4)c3)n2-c2ccccc2)cc1,Potency,[3],inactive
Oc1ccc(CNc2ccc(F)cc2Cl)c2cccnc12,Potency,[3],inactive
COc1ccc(C2c3c(N)nc(Cc4ccccc4)nc3Oc3ccc4ccccc4c32)cc1OC (stereo not given),Potency,[3],inactive
c1ccc(-n2ccc(-c3nnc4n3CCCCC4)c2)cc1,Potency,[3],inactive
O=C(OCC#CCNc1nnc(-c2cccc3ccccc23)o1)c1cccs1,Potency,[3],inactive
Cc1csc(CNc2ncnc3ccc(-c4ccc(C(C)O)o4)cc23)n1 (stereo not given),Potency,[2],5.65 µM (active)
same,Potency,[3],inactive
same,Potency,[4],11.3 µM (active)
O=C(O)C1NCc2[nH]cnc2C1c1ccccc1 (stereo not given),Potency,[2],4 µM (active)
same,Potency,[3],inactive
same,Potency,[4],11.3 µM (active)
Cc1nc(CN(C)c2ncnc3cc(-c4ccc5c(c4)OCO5)ccc23)cs1,Potency,[3],inactive
O=C(O)c1ccc(-c2ccc(NC(=O)c3cccs3)cn2)cc1,Potency,[3],inactive
Cn1ccc2cc(-c3csc(N4CCC(C(N)=O)CC4)n3)ccc21,Potency,[3],inactive
CCOC(=O)c1nn(-c2ccc(OC)cc2)c(=O)c2c(N)scc12,Potency,[3],inactive
c1cncc(-c2ccc3ncnc(NCc4ccc5c(c4)OCO5)c3c2)c1,Potency,[3],inactive
O=C(CN1C(=O)N/C(=C\c2cccn2-c2cccc(C(=O)O)c2)C1=O)Nc1ccc(Cl)cc1,Potency,[3],inactive
Cc1ccc(N2CCN(C(=S)Nc3cc(C)ccn3)CC2)cc1,Potency,[3],inactive
Cn1ncc2ccc(-c3ccc4ncnc(NCc5cccs5)c4c3)cc21,Potency,[3],inactive
Cc1ccc(-c2nc3ccccc3s2)cc1NC(=O)c1ccc(-c2cccc(Cl)c2)o1,Potency,[2],22.5 µM (active)
same,Potency,[3],inactive
same,Potency,[4],8.96 µM (active)
O=C1c2ccccc2C(=O)N1c1ccc2ccccc2n1,Potency,[3],inactive
N#Cc1c(-c2ccc(C(F)(F)F)cc2)no[n+]1[O-],Potency,[3],inactive
CCOc1ccc(C(=O)N2CCN(Cc3cc(=O)n4nc(-c5cccc(OC)c5)sc4n3)CC2)cc1,Potency,[2],inactive
same,Potency,[4],6.47 µM (active)
O=C(c1ccccc1O)N(Cc1ccco1)Cc1cccs1,Potency,[2],22.5 µM (active)
same,Potency,[3],inactive
same,Potency,[4],11.3 µM (active)
CCOC(=O)c1[nH]c2c(c1C)CCC(c1ccco1)C2 (stereo not given),Potency,[3],inactive
CC(C)c1ccc(NC(=O)C(c2ccccc2)N(C)C(=O)Cc2c[nH]c3ccccc23)cc1 (stereo not given),Potency,[3],inactive
O=C1CCCC2=C1C1(CCSCC1)N=C(Nc1nc3ccccc3o1)N2,Potency,[3],inactive
Cc1cc(C)nc(NC(=S)N2CCN(c3ccc(Cl)nn3)CC2)c1,Potency,[3],inactive
Cn1nnnc1Sc1ncnc2scc(I)c12,Potency,[2],inactive
same,Potency,[3],inactive
same,Potency,[4],25.2 µM (active)
CC(C)c1ccc(-n2ncc3c(=O)n(CC(=O)Nc4cc(F)ccc4Cl)cnc32)cc1,Potency,[3],inactive
COc1ccc(C2Cc3ccccc3C(=O)N2Cc2ccccc2)cc1COc1ccc(NC(C)=O)cc1 (stereo not given),Potency,[3],inactive
O=S1(=O)N=C(Sc2cccc3cccnc23)c2ccccc21,Potency,[2],inactive
same,Potency,[3],inactive
same,Potency,[4],15.9 µM (active)
CN1CCN(c2cccc(Nc3nn4c(=O)c5ccc(Br)cc5nc4s3)c2)CC1,Potency,[3],inactive
CC(=O)Nc1sc2c(c1-c1nc3ccccc3s1)CCN(C1COC1)C2,Potency,[2],14.2 µM (active)
same,Potency,[3],inactive
same,Potency,[4],4 µM (active)
OCc1ccc(-c2ccc3ncnc(NCc4nccs4)c3c2)o1,Potency,[2],14.2 µM (active)
same,Potency,[3],inactive
same,Potency,[4],4 µM (active)
CCOC(=O)c1ccc(-c2ccc3ncnc(N(C)Cc4ccc(C)o4)c3c2)o1,Potency,[3],inactive
O=C(CSc1nnc(-c2cccc([S+](=O)([O-])N3CCCC3)c2)n1-c1ccccc1)Nc1ccc(Br)cc1,Potency,[3],inactive
O=[N+]([O-])c1cc(C(F)(F)F)ccc1N1CCN(C(=S)Nc2cc(Cl)ccn2)CC1,Potency,[2],14.2 µM (active)
same,Potency,[3],inactive
same,Potency,[4],5.04 µM (active)
N#Cc1ccc(-c2ccc(-c3nc4ccccc4c(=O)[nH]3)o2)cc1,Potency,[3],inactive
Cc1ccc(CN(C)c2ncnc3ccc(-c4ccc(CO)o4)cc23)o1,Potency,[2],11.3 µM (active)
same,Potency,[3],inactive
same,Potency,[4],2.52 µM (active)
CN(C)c1ccc(Nc2nc(N)n(C(=O)c3c(F)cccc3F)n2)cc1,Potency,[6],18.6 µM (active)
same,Potency,[7],23.5 µM (active)
same,Potency,[8],4.17 µM (active)
same,Potency,[9],14.8 µM (active)
same,Potency,[10],2.63 µM (active)
same,Potency,[11],18.6 µM (active)
CN(C)c1ccc(-c2nc3ncc(Cl)c(N4CCN(CC(=O)Nc5nccs5)CC4)c3[nH]2)cc1,viability,[6],105%
same,Potency,[7],1.62 µM (active)
same,Potency,[8],0.723 µM (active)
COc1ccc2c(c1)CCc1sc(NC(=O)c3ccc(Br)cc3)nc1-2,Potency,[4],10.2 µM (active)
Cc1ccnc(N(C)C(=S)N2CCN(c3cccc(C(F)(F)F)c3)CC2)c1,Potency,[4],11.3 µM (active)
